Among the data in PubChem BioAssay (NCI) are growth values, retold here.

SMILES strings stand for the structures. This is part of a sample that, as a whole, favours compounds with a hit. Of some 83,000 tested, about 20% had one in any assay.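 Values shown are percent growth following 48 h exposure of cells in 96-well plates to a single concentration of compound; below 10 was considered active.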 Active and inactive are the calls of the source.

The assay has as its system M14 melanoma. The assay is described as follows: NCI-60 one-dose screen, 48 h (100 = growth as untreated, 0 = no growth, -100 = all killed). Conditions: 10 µM unless noted. The procedure:
Growth inhibition of the M14 human tumor cell line is measured as a screen for anti-cancer activity. Cells are grown in 96 well plates and exposed to the test compound for 48 hours. Compounds are tested at a single concentration, which is 10^-5 M for most compounds. The reported endpoint is percent growth (GI% or GIPRCNT), where numbers from 0 - 100% represent growth inhibition, and numbers from -100% - 0 represent cell death. For example, a value of 40 represents 60% growth inhibition. A value of 0 means no net growth occurred over the course of the experiment. A value of -40 indicates 40% of cells at the beginning of the experiment died by the end of the experiment. A value of -100 means all cells are dead at the end of the experiment.
NCI-60 Human Tumor Cell Lines Screen was performed using the standard one-dose NCI protocol, which is described in more detail at https://dtp.cancer.gov/discovery_development/nci-60/default.htm.
Compounds with GIPRCNT values below 10 were considered active. Activity score was based on GIPRCNT using the following formula: […]
Score is 0 for GIPRCNT values of 100 or above, 50 for GIPRCNT values of 0, and 100 for GIPRCNT values of -100.
Consider `CC(=O)OC1Oc2cc(C)c(C)cc2-c2oc(=O)c(-c3cc4ccc(N(C)C)cc4oc3=O)cc21` (stereo not given), for which the growth was 86.7% (inactive). For `O=C(Nc1cccc2c1C(=O)c1cccc(Nc3cccc4c3C(=O)c3cccc(NC(=O)c5ccccc5)c3C4=O)c1C2=O)c1ccccc1` the value was 104% (inactive); for `C/C(Cc1ccc(Cl)cc1)=C(\c1ccc(OCCN2CCCCCC2)cc1)c1ccc(OC(=O)C2CCCCC2)cc1`, 12.7% (inactive); for `O=C(O)c1cn(C2CC2)c2cc(N3CCN(Cc4nc5c(cnn5-c5ccc([N+](=O)[O-])cc5)c(=O)[nH]4)CC3)c(F)cc2c1=O`, 102% (inactive). Then `O=C1C(Cl)=C(Cl)C(=O)c2c1nc1n2CCCC1`, with 105% (inactive); and `COc1ccc(-c2cnoc2-c2cc(OC)c3c(c2)OCCO3)cc1`, with 7.58% (active).

For `CC1=CC(=O)CC(C)(C)[C@@]1(O)/C=C/[C@@H](C)O`, the growth was 102% (inactive). Then `CN(C)c1ccc(/C=C\C2=[N+](C)c3ccccc3C2(C)C)cc1`, with 18% (inactive); and `C=C1CC2(OC1=O)C(=O)N(CCCCCCCCCCCCN1C(=O)C3(CC(=C)C(=O)O3)c3ccccc31)c1ccccc12` (stereo not given), with 79.4% (inactive); and `CCCCCCCCCCCCCCCC[N+]1(CC)CCCC1`, with -45% (active). Then `O=C(/C=C\c1ccc2ccccc2n1)c1cc(Cl)ccc1O`, with 84.6% (inactive).

For `COc1cc2c(cc1O)CCc1cc(O)cc(OC)c1-2`, the growth is 94.6% (inactive). For `CS(=O)(=O)c1ccc(-c2cnc3ccc(-c4cccc(S(C)(=O)=O)c4)nn23)cc1` the value was 42.8% (inactive). Then `COc1c2ccccc2c(OC)c2[nH]c(=O)ccc12`, with -46.1% (active).

Turning to `O=c1[nH]c(-c2ccccn2)nc2sc3c(c12)CCCCC3`, the growth was 43.3% (inactive). `COc1ccc2nc3cc(Cl)ccc3c(NCCNCC(O)CO)c2c1` (stereo not given): the growth is 28% (inactive).

Take `COc1ccc(CCN2CCCn3c2nc2ccccc2c3=O)cc1`: the growth was 21.4% (inactive). Then `Cc1cc2c(cc1C)NC1=C(N2)OC(c2c3ccccc3cc3ccccc23)C1=O` (stereo not given), with 10% (inactive). For `COc1ccc2c(c1)C(=O)/C(=C/c1cccc(OCC(=O)Nc3nc4c(s3)CCCC4)c1)O2` the value was -27.4% (active). For `O=C(O)C(O)C(O)C(=O)O.[NH-]C1CCCCC1[NH-].[Pt+2]` (stereo not given), the growth was 103% (inactive). Then `CN1/C(=C\C=C\C2=[N+](C)c3ccccc3C2(C)C)C(C)(C)c2ccccc21`, with -42.6% (active); and `NS(=O)(=O)c1ccc(-n2ncc3c(=O)[nH]c(CN4CCN(c5cc6c(cc5F)c(=O)c(C(=O)O)cn6C5CC5)CC4)nc32)cc1`, with 92.9% (inactive). Turning to `C=CC[N+]1(CC)CCN=C1CCCCCCCCCCCCCCCCC` (stereo not given), the growth was -99.8% (active). For `CCCCCCCCCC(=O)Oc1ccc(/C(=C(/C)c2ccccc2)c2ccc(OCCN3CCCC3)cc2)cc1` the value was -57.8% (active).

With `C=C1CCC2C3(C)COC(c4ccc(OC)cc4Br)OC3CCC2(C)C1/C=C/C1=CCOC1=O` (stereo not given), the growth was 87.3% (inactive). As for `CC(=O)N1CC(Nc2ccc(OC(F)(F)F)cc2)=CC1=O`, the growth was 4.04% (active). For `C=C1CC2(OC1=O)C(=O)N(CCCCCCCN1C(=O)C3(CC(=C)C(=O)O3)c3ccccc31)c1ccccc12` (stereo not given) the value was 36.5% (inactive). Then `COc1ccc(CN2C(=O)/C(=C\c3cc(OC)c(OC)c(OC)c3)c3cc(OC)ccc32)cc1`, with -28% (active). For `O=C(CO[N+](=O)[O-])Nc1ccc(C(=O)/C=C/c2ccc(Cl)cc2)cc1` the value was 3.46% (active).

Take `O=c1c2c3c(sc2n2c(CCl)nnc2n1Cc1ccccc1)CCCC3`: the growth was -49.9% (active). Then `Cc1ccc2cnc(N)c(C#Cc3cncc(C(=O)Nc4ccc(CN5CCN(C)CC5)c(C(F)(F)F)c4)c3)c2c1`, with -62.2% (active); and `Cc1cc(N/N=C/c2nc(-c3ccc(Cl)cc3)oc2C)c2cc(Cl)ccc2n1`, with 8.84% (active); and `O=C(O)c1cccc2c1-c1ccccc1C2=O`, with 94.5% (inactive).

`CNCCCn1c2c(c3ccc([N+](=O)[O-])cc3c1=O)C(=O)c1cc(OC)cnc1-2`: the growth is -13.1% (active). In the case of `CNc1nc(C)c(-c2nc(Nc3cccc(S(N)(=O)=O)c3)ncc2F)s1`, the growth is -3.19% (active).

As to `COc1ccc(C(=O)/C=C/c2cc3ccccc3[nH]c2=O)cc1`, the growth was 59.6% (inactive).

With `CC1=C(NCCN2CCCC2)C(=O)c2c(OCc3ccc(C(F)(F)F)cc3)cccc2C1=O`, the growth is -82.2% (active). Then `Cc1ccc(SCN2CCN(c3cccc(Cl)c3)CC2)cc1`, with 96.9% (inactive); and `CN(C)C(=O)c1cc2cnc(Nc3ccc(-c4csc5c(=O)cc(N6CCNCC6)oc45)cc3)nc2n1C1CCCC1`, with 27.1% (inactive); and `Brc1cccc(-c2nc(-c3ccc4c(c3)OCCO4)co2)c1`, with 46% [25 µM] (inactive).
